We go through 40 sequences from the OligoGym collection.
Note: reference of the scale not given here.

The target in one assay is GIP. Kind of assay: pooled miR-30 sensor sort-seq; sequence = guide strand. As to conditions: shRNA.
In turn, TTTGTCTGATCCAGCAAGCAGG displayed a sensor-assay potency score (higher = more potent) of -1.07.

TGATGTTGTGTTTCCAGTCATT displayed a sensor-assay potency score (higher = more potent) of -1.13.

With TTGTCCATGGCAATACTGTAGT, the sensor-assay potency score (higher = more potent) was -0.964.

Sequence TAGCATGAGATCCAACAGGCAG registered a sensor-assay potency score (higher = more potent) of -0.668.

As to TTGAATCAGCAAGTCCCGCAGC, the sensor-assay potency score (higher = more potent) is -0.492.

For the next assay, the target named is GJB7. Described as above. As to conditions: shRNA.
For TTGTGTGTCACAGAGTAGCTTT, the sensor-assay potency score (higher = more potent) is -0.222.

TATTTTTGGAGACAGCACTTAA showed a sensor-assay potency score (higher = more potent) of -0.911.

With TTACAGTATAGTACATAGTGAA, the sensor-assay potency score (higher = more potent) was -0.477.

Take TAGTACACATTTTACTATCTGT: the sensor-assay potency score (higher = more potent) was -0.554.

As to TTCAACACAATACACAAGCATG, the sensor-assay potency score (higher = more potent) was -0.84.

In turn, TCTGACTCTAGAGTGACCCTTT yielded a sensor-assay potency score (higher = more potent) of 0.802.

In turn, TATACTAGTAAATTATAGGCGA returned a sensor-assay potency score (higher = more potent) of -0.424.

The sequence TAGAGTTTCTTTCTGTGCCTTT displayed a sensor-assay potency score (higher = more potent) of 0.0219.

For TACAGTATAGTACATAGTGAAT, the sensor-assay potency score (higher = more potent) is -1.64.

TTTGTCTTCCAACTCAGCTTAG registered a sensor-assay potency score (higher = more potent) of -1.04.

With TATTCTAAAACAACTAATGTTA, the sensor-assay potency score (higher = more potent) is -0.542.

A further assay addresses GKN1. The assay is described as above. As to conditions: shRNA.
In turn, TTCTTTTGAAAGAGTCTGGTTG displayed a sensor-assay potency score (higher = more potent) of 0.101.

With TTGTTGTCATCATTGACGTTGA, the sensor-assay potency score (higher = more potent) is -0.288.

For TTTGTGCACAATGCATGTCTTC, the sensor-assay potency score (higher = more potent) was -0.893.

Regarding TGATATTATAGTTAGCTAGGGC, the sensor-assay potency score (higher = more potent) is -0.211.

In the case of TGGTCGTGTAGCACGTTCCTGA, the sensor-assay potency score (higher = more potent) was -0.625.

Sequence TTTTCTGCACAGCATATTCAGA displayed a sensor-assay potency score (higher = more potent) of -0.973.

For TTGTGAACTTCATCTTGTCTTC, the sensor-assay potency score (higher = more potent) was -0.21.

The sequence TTCATTGTTGACACTCACTGAC gave a sensor-assay potency score (higher = more potent) of 0.268.

For the sequence ATTGTTGACACTCACTGACTGC, the sensor-assay potency score (higher = more potent) is -0.392.

In the case of ATCCATAGTACACTGGTCGTGT, the sensor-assay potency score (higher = more potent) was 0.399.

On to TACACTGGTCGTGTAGCACGTT, for which the sensor-assay potency score (higher = more potent) is -0.157.

The next assay has as its target GKN2. Described as above. As to conditions: shRNA.
The sequence TTAATTTGACTTTTGAGTGTAA had a sensor-assay potency score (higher = more potent) of 0.33.

Sequence TGACTTTTGAGTGTAAACCAAG gave a sensor-assay potency score (higher = more potent) of -1.39.

The sequence TAGAAGAGCATGATCCTGCATG gave a sensor-assay potency score (higher = more potent) of -0.328.

For TTATAGTCAAAAATTGTGGTAG, the sensor-assay potency score (higher = more potent) was 0.587.

TGGTAGAAGAGCATGATCCTGC returned a sensor-assay potency score (higher = more potent) of -0.134.

On to TATTTTCTGACTGAATCTCAAA, for which the sensor-assay potency score (higher = more potent) is -1.16.

Regarding TTTATAGTCAAAAATTGTGGTA, the sensor-assay potency score (higher = more potent) is -0.623.

The next assay addresses GLA. Described as above. As to conditions: shRNA.
TTTATTTCCAACATCTGCATAA had a sensor-assay potency score (higher = more potent) of -0.987.

AACATCAACAATTCTCTCCTGG: the sensor-assay potency score (higher = more potent) turned out to be 0.959.

In the case of TTTTATTTCCAACATCTGCATA, the sensor-assay potency score (higher = more potent) was -1.26.

TTTATCATAGCTACAGCCCAGG returned a sensor-assay potency score (higher = more potent) of -0.597.

ATACTCTTTATACTTTTCCAGG came in with a sensor-assay potency score (higher = more potent) of -1.52.

TTACTTGCTGATTCCAGCTGAG gave a sensor-assay potency score (higher = more potent) of 0.0513.
